What was measured:
Assay in all cases: PBM binding z-score (relative to random genomic background probes); higher = stronger binding; sequences stand for … in GC…GCGATTGACAGCGTAGAATGAAGG
[1] = test system: RARb homodimer (NR concentration 270 nM)
Method in brief: (§1)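 Custom Agilent 4×180K protein-binding microarrays carried double-stranded probes, each with a 34-nt variable region. These regions held direct-repeat seeds, single-nucleotide variants, half-site ablations and random human genomic background sequences. Ligand-free nuclear receptor dimers were incubated on the arrays for 1 h, antibodies against each partner (one per run) detected binding, and scanned fluorescence was regression-normalized. Binding z-scores take the random background probes as reference.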

[2] = test system: RARg:RXRa (NR concentration 270 nM, RXRa partner concentration 90 nM)
Method in brief: as §1

[3] = test system: RARg homodimer (NR concentration 270 nM)
Method in brief: as §1

[4] = test system: RXRa DBDmut IVT, anti-RXR (DBD mutation: RXRa K156A/R161A, NR concentration 90 nM)
Method in brief: as §1

[5] = test system: RXRa homodimer (NR concentration 180 nM)
Method in brief: as §1

[6] = test system: THRa:RXRa (NR concentration 90 nM, RXRa partner concentration 90 nM)
Method in brief: as §1

[7] = test system: THRa homodimer (NR concentration 90 nM)
Method in brief: as §1

[8] = test system: VDR homodimer (NR concentration 270 nM)
Method in brief: as §1

| Sequence | PBM binding z-score [1] | PBM binding z-score [2] | PBM binding z-score [3] | PBM binding z-score [4] | PBM binding z-score [5] | PBM binding z-score [6] | PBM binding z-score [7] | PBM binding z-score [8] |
| --- | --- | --- | --- | --- | --- | --- | --- | --- |
| CTGGAAAGGTCGTGCTCAGGTGAGTATACCAAAC | 2.76 | 5.06 | 3.97 | 1.91 | 4.95 | 4.09 | 0.923 | 0.759 |
| CCTAGTTGGTTAGGAGGTCACACACCGGATATGA | 3.78 | 4.04 | 3.53 | 0.861 | 3.97 | 3.42 | 2.5 | 3.06 |
| TCTTGTCGATCAAGCAGGTTAAGAAAGCCTGAGT | 0.296 | -0.133 | -0.273 | 0.138 | 0.0791 | 0.127 | -0.374 | -0.0959 |
| TAGCCTAGGTCATTGAGCCAGTATAGTACGCATC | 2.68 | 3.9 | 4.06 | 1.72 | 2.9 | 2.79 | 0.737 | 1.03 |
| AGTCAAAGTTCACTAGGTAACGTATGATTCAGCT | 3.72 | 4.86 | 5.88 | 4.22 | 3.76 | 2 | 0.141 | 3.34 |
| AGTCAAAGTTCACTCGGTAACGTAAGATTCAGCT | 3.89 | 4.91 | 5.79 | 4.02 | 3.83 | 1.79 | -0.0176 | 4.11 |
| TCTGCTAGGTCAGTTGGTGAGCTAACGAGCTGCC | 1.93 | 2.27 | 3.76 | 0.367 | 0.541 | 1.04 | -0.41 | -0.739 |
| GGAACGAGGGCCAGTTGATAGCAGAGTTTGATGG | 0.014 | -0.18 | 0.0481 | -0.0614 | 0.143 | -0.74 | -0.812 | -0.327 |
| TATACAGGGTCAAAGGCAAGAGTACGAATGTCGA | 3.28 | 5.58 | 5.01 | 3.09 | 6.4 | 3.48 | 1.05 | 3.39 |
| CCTACTGGGCCATTCAGTGGTCATTGATCATATG | 0.199 | 0.241 | 0.159 | -0.408 | -0.279 | -0.329 | -0.878 | -0.288 |
| GCTAGTTGGTCACTAAAAGGTCACACACCGGTCG | 5.51 | 5.78 | 5.45 | 0.465 | 5.16 | 3.61 | 1.7 | 2.13 |
| CCTACTGGGCCAAAAAGGTCTTTGATGCCGATAA | 0.452 | -0.217 | -0.013 | -0.428 | -0.121 | -0.113 | -0.671 | -0.382 |
| TTACCAAGGTGAAAGGTCGCTGATGCACGCCTTG | 2.77 | 4.17 | 2.3 | 0.982 | 5.52 | 3.19 | 0.725 | 0.555 |
| CCTAGTAGGCCAATCTGGGTCACTCAAGGCTTGA | 2.52 | 1.43 | 1.67 | -0.0412 | 0.813 | 3.89 | 0.525 | -0.107 |
| CGAACTAGGTCATCCAGGACGGTGAATACATTGA | 2.81 | 4.14 | 4.7 | 1.85 | 3.01 | 3.07 | 1.04 | 1.3 |
| TCTGCTAGGTCAACGATGGACAGCTAATCTGCTA | 2.79 | 3.82 | 4.71 | 0.955 | 2.5 | 2.86 | 0.203 | -0.736 |
| ATACCTAGGTGATCGTGAGGTCGTTGATACTAAC | 1.49 | 1.58 | 0.568 | 0.641 | 1.51 | 3.15 | 2.51 | 3.13 |
| TAGCCTAAGTCATTCAGGGGCCAGTATAGAAAGC | 0.772 | 1.72 | 0.386 | -0.0569 | 0.191 | 0.835 | -0.418 | -0.452 |
| GCTCGGAGGACACGGTCAGAGCTTTGTCCGTAGA | 1.35 | 0.822 | 1.71 | 0.29 | -0.503 | 1.36 | 0.245 | -0.453 |
| CGTCCAAGGCCATAGGAGGTCAGTGAAGACAGAT | 3.61 | 2.74 | 3.57 | 0.911 | 1.74 | 3.89 | 1.18 | 1.42 |
| AGTATTAGTTGAGACGAGGGCAACCGATAGGTTG | 1.37 | 0.642 | 0.922 | 0.464 | 0.65 | 2.68 | 0.356 | 1.53 |
| CTACCAAGGTGAACAAGGCCGTTGATTACTATTC | 0.956 | 0.749 | 0.894 | 0.53 | 0.695 | 2.18 | 1.08 | 0.0898 |
| TCTTCTAGGTCAACGATGGTCAGCTAATCTGCTA | 3.76 | 4.37 | 5.58 | 1.9 | 3.09 | 3.55 | 2.17 | 0.674 |
| ATATGTAGGTTATCGGGTCCTTCAGTTTGCGCAT | 0.87 | 0.677 | 0.506 | 0.751 | 0.855 | 0.708 | 0.719 | 1.51 |
| GATACAGGGTCAGCTAGAGGCAAGAGTATGGAAA | 2.77 | 4.72 | 4.64 | 0.963 | 4.52 | 2.8 | 0.438 | 0.394 |
| AGACCGAGGGCAATGAGTTGATAGCACGGGTGGC | 0.894 | 0.934 | 1.36 | 1.31 | 0.545 | 0.481 | -0.368 | 3.16 |
| CCTATTAGTTGACCATAAGGGCAAACGAAGCTCG | 1.93 | 1.48 | 1.31 | 0.782 | 0.751 | 1.72 | 1.08 | 1.01 |
| CAAACTAGGTCACGAAGGGTCAAAGTCGAATGAC | 5.36 | 7.01 | 7.66 | 2.33 | 7.15 | 4.95 | 2 | 3.79 |
